In the supplement of paper PMC3334620:
Over roughly 33,000 sequences, “E-score (-0.5 to 0.5)” has its median near -0.01; the highest 2% begin near 0.26. For the sample, the highest values were picked, then their nearest neighbours and some sequences at random.

The sequences below were run against Ste12 (UniProt P13574) (assay: PBM E-score (8-mer binding enrichment) (E-score (-0.5 to 0.5)); higher = stronger / more preferred TF binding). Conditions: protein concentration: 200 nM; construct: GST-DNA-binding domain.
Sequence of UniProt P13574 (P13574 whole entry, the tested form may be a part): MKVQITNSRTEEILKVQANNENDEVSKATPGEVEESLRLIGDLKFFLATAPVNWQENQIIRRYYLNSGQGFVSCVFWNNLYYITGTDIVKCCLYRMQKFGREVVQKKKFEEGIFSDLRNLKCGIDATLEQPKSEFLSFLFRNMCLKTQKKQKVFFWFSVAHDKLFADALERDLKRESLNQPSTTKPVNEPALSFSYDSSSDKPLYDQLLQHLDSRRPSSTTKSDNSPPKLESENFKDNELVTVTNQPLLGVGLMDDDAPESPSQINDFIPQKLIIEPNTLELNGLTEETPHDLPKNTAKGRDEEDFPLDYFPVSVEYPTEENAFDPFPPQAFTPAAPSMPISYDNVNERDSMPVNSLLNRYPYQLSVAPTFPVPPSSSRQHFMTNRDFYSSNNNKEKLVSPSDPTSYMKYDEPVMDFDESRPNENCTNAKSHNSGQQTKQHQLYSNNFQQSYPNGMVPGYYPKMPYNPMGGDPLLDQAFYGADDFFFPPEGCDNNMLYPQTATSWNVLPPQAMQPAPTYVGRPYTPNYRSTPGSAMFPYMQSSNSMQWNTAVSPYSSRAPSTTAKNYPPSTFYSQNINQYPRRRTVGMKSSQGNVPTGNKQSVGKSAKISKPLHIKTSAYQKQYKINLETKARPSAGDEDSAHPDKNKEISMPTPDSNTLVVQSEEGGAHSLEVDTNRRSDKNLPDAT
Summary of the method: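 Bound GST-tagged yeast transcription factors, applied at about 100-200 nM to double-stranded universal all-10-mer Agilent arrays, were detected with fluorescent anti-GST. Scans were normalised with masliner. A modified Wilcoxon-Mann-Whitney statistic, the E-score, was assigned to each ungapped eight-base word pooled with its reverse complement by the Universal PBM Analysis Suite.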

Sequence	PBM E-score
ACGAGCCT	-0.0238
CGGATGAG	-0.11
GTATCAAA	0.293
AAAAAATT	0.197
ATGAAAAG	-0.0787
AGCTGAAG	-0.127
CATTTAAC	0.212
GATGCAAC	-0.0126
ATTTCAGA	0.00371
GTTACAAC	0.289
ATACCTCA	0.0605
TGTTGAAA	0.311
GTACCAAA	0.0457
GGTAACAC	0.0298
TACCGAAA	0.0921
AAAAACCT	0.263
TAATTAGA	0.161
TCGTTTCA	0.467
ATGATACA	0.294
TCGGAAAA	0.275
ATCCTACG	-0.141
GTGTATCA	0.301
TATATGAA	0.17
TATGGAAA	0.292
GGGCATAA	0.218

Sequence	PBM E-score
GCCTCAGC	-0.226
ATTTATTC	0.121
GATCCCCA	0.0544
AGAAAACA	0.152
CTTGCATA	-0.045
AAAATACA	0.143
AACTCAAA	0.266
AGCGCAAG	-0.0674
GGAAACGA	0.275
ATTTGCTA	0.0107
TGGCATAA	0.307
GAAACACA	0.408
CTAAAACA	0.355
AAGTATGC	-0.197
GCCGCGGA	0.0303
AATCTCCA	-0.184
CTGAAACA	0.495
CATTTTCC	0.123
ATTAGGAC	-0.179
TCTAACAA	0.127
ATTAAATG	0.19
CTGTTTAA	0.22
ATTTTTGA	0.298
AACGCCCT	-0.0731
AAACACAC	0.243

Sequence	PBM E-score
GCGCGCGA	0.154
ATTAAAGA	0.0703
ACATTAAA	0.196
ATTTTTCA	0.222
AACAATTG	-0.0846
CAACCTAA	0.0543
GATTCGAC	0.12
ACGGAAAA	0.177
CCTCCCCG	0.283
CGCGGGAA	0.161
CGAGCGCA	0.0982
CCCAGCGA	-0.0316
ATATAGAT	0.179
AACAAAAA	0.332
AAAATAAT	0.293
CGAAACCA	0.209
GTTTGAAA	0.409
AAAAATTG	0.263
CAGAGCAC	0.0445
AGGGCGTG	-0.116
CTCCCAGA	-0.165
CATTAATA	0.251
CCCTCCCA	0.33
CGGATAAA	0.149
CAAACCCA	0.262

Sequence	PBM E-score
AGTTTTGA	0.148
ATTAAATC	0.248
ACAGAAGG	-0.173
AGCCTCGC	-0.155
CGCTCGAA	-0.0852
ATCACTAC	-0.117
AACACATG	0.128
CGATGAAA	0.289
GACCGATA	-0.00126
AACAATTA	0.297
ACTTACCT	-0.0503
GTCTTATA	0.0618
GCTAACCC	-0.192
GCAAAGCC	-0.185
CCGAAAAC	0.0124
CCATTTTC	0.0892
CGTAACAA	0.293
GGACAGGA	-0.152
GGGATAAC	-0.0162
GAAAACAA	0.197
CGCCGCCC	0.239
AAAAAGCA	0.108
AAACATGG	0.206
ACGTTTAG	-0.156
AGTTTTAC	0.143

Sequence	PBM E-score
AATAAAAC	0.245
TCATGACA	0.178
TACCAGAA	0.253
CCAGCTAC	-0.091
ATCTGATG	0.109
ACGTTTCA	0.48
GAATGAAA	0.322
ATCGCGAT	0.0912
GGGGCGGA	0.404
CTGTAGTA	0.186
CACTATTC	0.0168
CGCAGAAC	-0.122
ATAATTAT	0.195
CAGGGTAG	-0.114
AATGAAAA	0.292
ACGGTTTC	0.2
TCGAAACA	0.395
ATTACAAC	-0.0498
GTTTGAGA	0.311
GTCTGAAC	0.114
AAATTGTC	0.268
AATCTTAT	0.0186
CGCCTAGA	-0.0727
GTGTTACA	0.19
CTTGAAAG	-0.0999

Sequence	PBM E-score
CTCATTAA	0.111
CACATTAA	0.0442
TCTTTGAA	0.161
CGAATTAG	0.095
CAAAGTCG	0.0234
ACTATAAT	0.274
TACTCCCA	0.056
CAAATCGA	0.0344
GCAGAGGC	-0.185
ACAGGTCT	-0.267
AAGGTCCC	-0.279
CCCCCCTC	-0.244
ATAAGCAA	0.148
CACCTTCC	0.0254
GGATTTAA	0.243
ACTTTAAC	0.162
AAAATGAG	0.124
CTCGATAC	0.155
CCAAATTA	0.221
GGTATACA	-0.0232
ATTTTTAG	0.175
CACCGCCA	0.0129
CGAGGTAG	-0.219
GGCAATGA	-0.192
CAAACGCC	0.0326

Sequence	PBM E-score
CTAGAATA	0.171
AACAGAAA	0.311
ATGTTTCA	0.493
CTATCAAA	0.186
AGTCTAGC	-0.223
AGACCGTA	-0.0932
AAACGGAG	0.0885
AAAACAAC	0.154
AACAACGC	0.111
CGTGTTTC	0.36
CTGTTGGA	0.0959
CCGCATCC	-0.0589
CAAATTTA	0.217
CACTCAAA	0.0429
AAAACCAA	0.209
AAGAAAAC	0.275
GTAACAGA	0.334
AACAATAG	0.0913
CAGTTTAC	-0.053
GGCCCGAC	0.15
GATAAAGA	0.0926
AAATCCGG	0.0201
AGAAATTG	0.209
GAAACACC	0.311
CAAACACC	0.121

Sequence	PBM E-score
CCTCTAGA	-0.134
GTCCGGGA	0.0647
TTACCCAA	0.0694
TATGGTCA	-0.0454
AAAATATT	0.266
GCTCGCCA	-0.0532
ACAAAATA	0.0836
CAGGTTCA	-0.0316
CTGATCAC	-0.0885
ATCCGAAA	0.185
AGGTGATA	0.0763
CATGGATC	-0.0524
GGTTTTGA	0.111
AGCCTGTC	-0.181
CGTGGCGC	-0.1
ATGAAAAC	0.349
ACAACCAA	0.0252
AGCTGATG	0.129
ACATAAAA	0.17
ATTTGCGG	0.148
ATGTTACC	0.175
GAATTAAA	0.287
AATTTATG	0.205
ACAAAAAT	0.288
AGATCTCA	0.0566

Sequence	PBM E-score
AGAAACAC	0.121
GAAACATC	0.355
CGATCTTC	-0.0861
ACAGAAGC	-0.0242
CGCGCGGC	0.306
CAAAGAAA	0.214
AAACACTG	0.248
ACGTTTCT	0.064
AACTTTAT	0.165
ACTTTAAG	0.225
AACGAAAC	0.314
TCCTAGCA	-0.0629
AGGTTTTC	0.241
ACGACAGT	-0.147
AACGGTGA	-0.122
ATTTTTAC	0.207
ACGTTTCG	0.297
CATGGCGG	-0.0453
GAGCTCGC	-0.0349
CTATTTAA	0.194
ACGTTTTG	0.222
TCCACCCA	-0.0525
ATTCGAAC	0.105
CTAACCTC	-0.0539
GCCTCCCC	0.305

Sequence	PBM E-score
CCCGGCCG	-0.239
ATTTACAC	0.18
TAGAGAAA	0.0197
CCTGTCGA	-0.122
AATCAATG	0.0688
CTATATAC	0.162
CAAATAAC	0.283
CGTGCGTA	-0.0557
AAATATAC	0.225
GCATTCGC	-0.276
GCTTACTA	0.00559
TATTTTAA	0.301
ACATGAAC	0.0476
GTCACTAA	0.0793
TATGAAAA	0.152
CGACGCAG	-0.237
AAGATTGC	-0.0392
AAAAAAAG	0.294
GGGTTTGA	0.18
ACAGTTTG	0.016
AAATTTCA	0.0583
AAAATGAT	0.317
GGTCTTCA	-0.164
CATGTTTC	0.4
TGACCTCA	-0.0719

Sequence	PBM E-score
CTTCAAAA	0.191
TATTTAAA	0.379
AACGACCC	-0.126
CAATCCCA	-0.0795
ACAAAATG	0.0682
ATGGGTTC	-0.094
ACTGTGGA	-0.123
CTTGAGGC	-0.184
AGGTTTCG	0.144
CTACCGAA	-0.131
AGTGATGC	-0.099
ATAACCAG	-0.0264
CTGTTTCC	0.0865
AAGCGGTA	0.0316
AAAACAAT	0.225
GCGCCGGA	-0.0097
ATTAATTG	0.237
GAGTTGGA	0.0912
ATACCACG	0.0272
AAGCCCCA	-0.237
GTTGAAAC	0.399
ACAAAGAT	0.0339
GTTTTCCA	0.093
CACCCAAC	-0.0687
ACAAGCGG	0.106

Sequence	PBM E-score
CGTATAAA	0.263
AGTCTAAT	0.00604
CGCTCCAG	0.0315
TCCATAAA	0.11
GCTTAAAC	-0.0138
GCATTAAA	0.111
GGTCCAGA	-0.0878
CAACACCG	-0.103
CGTGAAAA	0.22
GGATAAAA	0.279
ATGGTAGC	-0.0629
TTAAAGAA	0.251
AAAAATAC	0.25
GACTGAAA	0.241
CATGAAAC	0.484
ATAATTTG	0.212
ACCCTCCT	-0.00559
CGATTCGC	0.0897
ATGTTTAA	0.0895
CATTAAAC	0.191
CTTTGAGA	0.114
TCATGAGA	0.0861
AGCTAGAA	-0.0198
CAAAGCGA	0.0708
CATAGCGG	-0.207

Sequence	PBM E-score
GCAATAAA	0.279
ATACATAC	0.134
AAAATTTG	0.0212
GTTTGCAA	0.186
GAGCTTTA	-0.0834
GCTTATCC	0.0792
AAAACCGC	0.0403
AACGTGGT	-0.0847
CATGTAAA	0.027
AAACCTTC	-0.0506
ATAACGAA	0.0476
CGGCGAGA	-0.167
CTGAAAAC	0.0248
ATTTTACA	0.113
GCAACAAC	-0.0707
ATATAAAA	0.307
ATATGCTC	0.0529
TCTGAACA	0.0453
GATTCGAA	0.277
ATTTAAAA	0.314
AATTTTCG	0.128
ATGCTTAG	-0.205
TTAATTAA	0.245
AATTGAGT	0.195
GTACCGAA	0.0964

Sequence	PBM E-score
GGGTAAAA	0.295
CCCGTTTC	0.274
TAAAATAA	0.269
GCGGTCAA	-0.0277
CAACCTGC	0.0657
GTCGCGAC	0.389
CTAGTGTA	0.129
CACAAGGG	-0.194
ATGGTTTG	0.0887
CGGTTTCC	0.1
AATCAGAA	0.27
AAAAAAGA	0.182
CAGTGAAA	0.197
AGGGAGGC	-0.122
ACTGTGAA	0.27
GGCCAAAA	0.0718
CTAAAAGA	0.0876
ACGGGAGC	-0.111
AACTGTAT	0.134
AAACATGA	0.321
AAATTTAC	0.197
CTTTGAAC	0.0927
